Test results published in PubChem BioAssay AID1159580 (chemical genetic matrix, 2015).
About 2,000 (36%) of roughly 5,500 compounds were called active. Roughly 18% stayed inconclusive and do not appear here. Cut-off read from the data, not from the text of the source: active = normalized growth mostly below about 0.91 (no sharp cut-off); inconclusive = no clear call, values can overlap the other calls; inactive = mostly above about 0.92. The list shows a part of the results.

Assay: chemical genetic growth profiling, strain panel (AID 1159580);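 note: tested at 20 µM; growth read once vehicle control cultures reached saturation at 30 °C; 1 = growth at the plate median or of vehicle wells; lower values mean less growth of the strain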
Conditions: growth OD

Measured: normalized growth

CCCCC(CC)CN1CN(CC(CC)CCCC)CC(C)(N)C1 (centres undefined)
active: S. cerevisiae deletion strains, locus YJR043C, strain POL32, stronger effect = lower value 0.37 | S. cerevisiae deletion strains, locus YJR075W, strain HOC1, stronger effect = lower value 0.372 | S. cerevisiae deletion strains, locus YKL160W, strain elf1, stronger effect = lower value 0.373 | S. cerevisiae deletion strains, locus YKL190W, strain CNB1, stronger effect = lower value 0.445 | S. cerevisiae deletion strains, locus YKR001C, strain vps1, stronger effect = lower value 0.0669 | S. cerevisiae deletion strains, locus YKR026C, strain gcn3, stronger effect = lower value 0.059 | S. cerevisiae deletion strains, locus YKR091W, strain srl3, stronger effect = lower value 0.0561 | S. cerevisiae deletion strains, locus YLL001W, strain dnm1, stronger effect = lower value 0.0613 | S. cerevisiae deletion strains, locus YLL026W, stronger effect = lower value 0.0554 | S. cerevisiae deletion strains, locus YLL041C, strain sdh2, stronger effect = lower value 0.0528 | S. cerevisiae deletion strains, locus YLR027C, strain aat2, stronger effect = lower value 0.0535 | S. cerevisiae deletion strains, locus YLR039C, strain RIC1, stronger effect = lower value 0.352 | S. cerevisiae deletion strains, locus YLR058C, strain SHM2, stronger effect = lower value 0.525 | S. cerevisiae deletion strains, locus YLR102C, strain apc9, stronger effect = lower value 0.832 | S. cerevisiae deletion strains, locus YLR221C, strain rsa3, stronger effect = lower value 0.0576 | S. cerevisiae deletion strains, locus YLR258W, strain gsy2, stronger effect = lower value 0.0568 | S. cerevisiae deletion strains, locus YLR262C, strain YPT6 (second series), stronger effect = lower value 0.0741 | S. cerevisiae deletion strains, locus YLR262C, strain YPT6, stronger effect = lower value 0.269 | S. cerevisiae deletion strains, locus YLR268W, strain sec22, stronger effect = lower value 0.484 | S. cerevisiae deletion strains, locus YLR320W, strain mms22, stronger effect = lower value 0.0732 | S. cerevisiae deletion strains, locus YLR330W, strain CHS5, stronger effect = lower value 0.437 | S. cerevisiae deletion strains, locus YLR342W, strain FKS1 (second series), stronger effect = lower value 0.254 | S. cerevisiae deletion strains, locus YLR342W, strain FKS1, stronger effect = lower value 0.0622 | S. cerevisiae deletion strains, locus YLR357W, strain rsc2, stronger effect = lower value 0.114 | S. cerevisiae deletion strains, locus YLR370C, strain arc18, stronger effect = lower value 0.0656 | S. cerevisiae deletion strains, locus YLR371W, strain rom2, stronger effect = lower value 0.23 | S. cerevisiae deletion strains, locus YLR384C, strain iki3, stronger effect = lower value 0.0552 | S. cerevisiae deletion strains, locus YLR418C, strain cdc73, stronger effect = lower value 0.153 | S. cerevisiae deletion strains, locus YML016C, strain PPZ1, stronger effect = lower value 0.743 | S. cerevisiae deletion strains, locus YML032C, strain rad52, stronger effect = lower value 0.407 | S. cerevisiae deletion strains, locus YML120C, strain ndi1, stronger effect = lower value 0.0565 | S. cerevisiae deletion strains, locus YML124C, strain tub3, stronger effect = lower value 0.692 | S. cerevisiae deletion strains, locus YMR058W, strain fet3, stronger effect = lower value 0.0601 | S. cerevisiae deletion strains, locus YMR078C, strain ctf18, stronger effect = lower value 0.802 | S. cerevisiae deletion strains, locus YMR125W, strain sto1, stronger effect = lower value 0.0743 | S. cerevisiae deletion strains, locus YMR129W, stronger effect = lower value 0.0564 | S. cerevisiae deletion strains, locus YMR205C, strain PFK2, stronger effect = lower value 0.0816 | S. cerevisiae deletion strains, locus YMR223W, strain ubp8, stronger effect = lower value 0.316 | S. cerevisiae deletion strains, locus YMR231W, strain pep5, stronger effect = lower value 0.0615 | S. cerevisiae deletion strains, locus YMR263W, strain SAP30, stronger effect = lower value 0.489 | S. cerevisiae deletion strains, locus YMR307W, strain GAS1, stronger effect = lower value 0.162 | S. cerevisiae deletion strains, locus YNL067W, strain RPL9B, stronger effect = lower value 0.605 | S. cerevisiae deletion strains, locus YNL071W, strain lat1, stronger effect = lower value 0.058 | S. cerevisiae deletion strains, locus YNL128W, strain TEP1, stronger effect = lower value 0.288 | S. cerevisiae deletion strains, locus YNL153C, strain GIM3, stronger effect = lower value 0.356 | S. cerevisiae deletion strains, locus YNL209W, strain ssb2, stronger effect = lower value 0.0575 | S. cerevisiae deletion strains, locus YNL233W, strain BNI4, stronger effect = lower value 0.26 | S. cerevisiae deletion strains, locus YNL248C, strain rpa49, stronger effect = lower value 0.0852 | S. cerevisiae deletion strains, locus YNL307C, strain MCK1, stronger effect = lower value 0.262 | S. cerevisiae deletion strains, locus YNL322C, strain KRE1 (second series), stronger effect = lower value 0.0601 | S. cerevisiae deletion strains, locus YNL322C, strain KRE1, stronger effect = lower value 0.336 | S. cerevisiae deletion strains, locus YNR049C, strain mso1, stronger effect = lower value 0.0593 | S. cerevisiae deletion strains, locus YNR052C, strain pop2, stronger effect = lower value 0.0951 | S. cerevisiae deletion strains, locus YOL006C, strain TOP1, stronger effect = lower value 0.196 | S. cerevisiae deletion strains, locus YOL147C, strain pex11, stronger effect = lower value 0.497 | S. cerevisiae deletion strains, locus YOR001W, strain rrp6, stronger effect = lower value 0.0714 | S. cerevisiae deletion strains, locus YOR061W, strain CKA2, stronger effect = lower value 0.583 | S. cerevisiae deletion strains, locus YOR069W, strain VPS5, stronger effect = lower value 0.736 | S. cerevisiae deletion strains, locus YOR070C, strain gyp1, stronger effect = lower value 0.0567 | S. cerevisiae deletion strains, locus YOR080W, strain dia2, stronger effect = lower value 0.0601 | S. cerevisiae deletion strains, locus YOR083W, strain WHI5, stronger effect = lower value 0.0602 | S. cerevisiae deletion strains, locus YOR106W, strain vam3, stronger effect = lower value 0.0665 | S. cerevisiae deletion strains, locus YOR136W, strain idh2, stronger effect = lower value 0.607 | S. cerevisiae deletion strains, locus YOR144C, strain elg1, stronger effect = lower value 0.662 | S. cerevisiae deletion strains, locus YOR184W, strain ser1, stronger effect = lower value 0.325 | S. cerevisiae deletion strains, locus YOR265W, strain rbl2, stronger effect = lower value 0.0536 | S. cerevisiae deletion strains, locus YOR270C, strain vph1, stronger effect = lower value 0.0981 | S. cerevisiae deletion strains, locus YOR290C, strain snf2, stronger effect = lower value 0.0607 | S. cerevisiae deletion strains, locus YOR316C, strain cot1, stronger effect = lower value 0.863 | S. cerevisiae deletion strains, locus YPL051W, strain arl3, stronger effect = lower value 0.0603 | S. cerevisiae deletion strains, locus YPL055C, strain LGE1, stronger effect = lower value 0.189 | S. cerevisiae deletion strains, locus YPL078C, strain atp4, stronger effect = lower value 0.0642 | S. cerevisiae deletion strains, locus YPL106C, strain sse1, stronger effect = lower value 0.0997 | S. cerevisiae deletion strains, locus YPL240C, strain hsp82, stronger effect = lower value 0.0539 | S. cerevisiae deletion strains, locus YPL241C, strain CIN2, stronger effect = lower value 0.733 | S. cerevisiae deletion strains, locus YPR119W, strain clb2, stronger effect = lower value 0.627 | S. cerevisiae deletion strains, locus YPR163C, strain tif3, stronger effect = lower value 0.178 | S. cerevisiae deletion strains, locus YPR167C, strain met16, stronger effect = lower value 0.533 | S. cerevisiae deletion strains, strain wtn01, stronger effect = lower value 0.425 | S. cerevisiae strains, strain wild type, stronger effect = lower value 0.21
inactive: S. cerevisiae deletion strains, locus YKL009W, strain mrt4, stronger effect = lower value 0.939 | S. cerevisiae deletion strains, locus YKL068W, stronger effect = lower value 1.01 | S. cerevisiae deletion strains, locus YKL085W, strain MDH1 (second series), stronger effect = lower value 0.994 | S. cerevisiae deletion strains, locus YKL085W, strain MDH1, stronger effect = lower value 0.994 | S. cerevisiae deletion strains, locus YNL250W, strain rad50, stronger effect = lower value 1.01 | S. cerevisiae deletion strains, locus YNL271C, strain bni1, stronger effect = lower value 0.997 | S. cerevisiae deletion strains, locus YNL298W, strain CLA4, stronger effect = lower value 1.01 | S. cerevisiae deletion strains, locus YOL012C, strain htz1 0.192 | S. cerevisiae deletion strains, locus YPR141C, strain kar3, stronger effect = lower value 1.01
